# Measured values as given in PubChem BioAssay AID1626 (SRMLSC, 2009).
# Several values for one entry are separate records, joined by “and”; a condition that tells them apart may be missing. Identical values can stand only once. Among all 220,000 compounds or so, about 2,000 (0.91%) were called active. Inconclusive results (about 2%) are left out. The list is a sample of the results. Results with a measured potency or affinity are listed apart. A number with no mark means an inactive call. No stated cut-off is given here; in the data, inconclusive means inhibition above about 80% without an active follow-up result; inactive means below that; test concentration not stated here.
# Assay: M. tuberculosis H37Rv growth inhibitors, H37Rv strain (AID 1626);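 further: bacteria incubated seven days before Alamar blue readout; 0% = bacteria only wells and 100% = bacteria with antibiotic wells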
# Conditions: hits give high values, concentration not given here
row,SMILES,inhibition
1,NC(=O)C[C@H]1NC(=O)[C@H](CCC(=O)O)NC(=O)c2cc([N+](=O)[O-])cc(I)c2NCCC[C@@H](C(N)=O)NC1=O,3.24%
2,c1ccc(CCNc2ncnc3ccccc23)cc1,-6.97%
3,c1ccc2cc3c(NCCN4CCOCC4)ccnc3cc2c1,3.77%
4,Oc1ccc(Nc2ccnc3cc(Cl)ccc23)cc1,-0.59%
5,COc1ccc(Nc2ccnc3ccccc23)cc1,9.05%
6,Cc1c(C(=O)NCc2ccccc2Cl)oc2c1C(=O)CCC2,-3.25%
7,CCCCn1nc2cc(C(=O)NCc3cc(C(F)(F)F)cc(C(F)(F)F)c3)ccc2c1OC,-4.51%
8,O=C(NC1CCCCC1)c1ccc(Cn2cc(Cl)cn2)cc1,0.85%
9,CC(=O)Nc1ccc(NC(=O)c2ccc(Cl)nc2)cc1,3.97%
10,CCCSc1ccc(C(=O)Nc2ccc(F)cc2F)cn1,72.4%
11,N=C1/C(=C/c2cccn2-c2ccc([N+](=O)[O-])cc2)C(=O)N=C2SC=CN12,-5.89%
12,N=C1/C(=C/c2cccn2-c2cccc([N+](=O)[O-])c2)C(=O)N=C2SC=CN12,-11.3%
13,Cc1ccc2cc(CN(CC3CCCO3)C(=O)C(C)C)c(=O)[nH]c2c1 (stereo not drawn),-3.77%
14,CCCCCCCCCCCCCCCC[n+]1cccc(C(=O)N(CC)CC)c1,5.29%
15,C=C(C)Cn1c(=O)c(NC(=O)c2ccccc2)c2n(c1=S)CCC2,-3.38%
16,O=C(NCCCN1CCOCC1)c1cccnc1SCc1ccccc1Cl,-2.04%
17,CCN(CC)CCN(Cc1cc2ccc(C)c(C)c2[nH]c1=O)C(=S)NCc1ccco1,-6.4%
18,O=[N+]([O-])c1ccc(COc2ccc(-c3[nH]ncc3-c3ccccc3)c(O)c2)cc1,11.9%
19,COc1ccc(-c2cn[nH]c2-c2ccc(OCc3ccc([N+](=O)[O-])cc3)cc2O)cc1,9.69%
20,Cc1ccc(SCc2ccc(C(=O)N3CCCCC3)cc2)cc1,4.74%
21,COC(=O)CCCCC1SCC(NC(=O)c2ccccc2)C1OC(C)=O (stereo not drawn),-1.97%
22,COC(=O)/C(=C\Nc1ccc(OC)cc1)NC(=O)c1ccc(Cl)cc1Cl,46.4%
23,CCN(CC)CCOC(=O)c1ccc(NC(=O)/C=C/c2cccs2)cc1,-0.83%
24,O=C(/C=C/c1cccs1)Nc1ccncc1,-3.31%
25,NS(=O)(=O)c1ccc(NC(=O)/C=C/c2cccs2)cc1,-2.49%

row,SMILES,inhibition
1,CCCOC(=O)c1ccc(NS(=O)(=O)c2cccs2)cc1,8.32%
2,CC(=O)Nc1ccc(N(C(=O)c2ccco2)C(C(=O)NC2CCCC2)c2cccs2)cc1 (stereo not drawn),-12.6%
3,O=C(O)c1cc([N+](=O)[O-])ccc1Nc1ccccc1,0.55%
4,CCOC(=O)C1=C(C)N(Cc2ccccc2)C(=O)NC1c1ccccc1OS(=O)(=O)c1ccccc1[N+](=O)[O-] (stereo not drawn),1.38%
5,CCNC(=O)CN(C1CCCCC1)S(C)(=O)=O,-1.63%
6,Cc1cc(N2CCN(C(=O)c3ccco3)CC2)n2ncnc2n1,0.62%
7,O=C(Nc1ccc(Cl)c(Cl)c1)Oc1ccc(NC(=O)c2ccco2)cc1,61.8%
8,CCc1ccc(C(C)NC(=O)Cc2ccc(F)cc2)cc1 (stereo not drawn),9.96%
9,CCOC(=O)Cn1c(-c2ccccc2)nc2ccccc2c1=O,45.8%
10,COCCCn1c(-c2ccccc2)nc2ccccc2c1=O,5.89%
11,CCCNS(=O)(=O)c1ccc(OCC(=O)Nc2ccc3c(c2)OCO3)cc1,-3.44%
12,CCCN(CC1CC1)C(=S)Nc1ccc(C(C)=O)cc1,-2.45%
13,COc1ccc(-c2nn3c(C4CCCCC4)nnc3s2)cc1OC,4.71%
14,COc1cc(-c2nn3c(C4CCCCC4)nnc3s2)cc(OC)c1OC,28.5%
15,Cc1nnc(Sc2cc(C(=O)NCCCOC(C)C)c3ccccc3n2)s1,4.65%
16,CCN1C(=O)C2(C(C#N)=C(N)Oc3n[nH]c(COC)c32)c2ccccc21 (stereo not drawn),-1.31%
17,Cc1ccc(CNCc2ccccc2Cl)cc1,6.89%
18,Cc1cccc2cc(CNCc3ccccc3)c(Cl)nc12,-2.86%
19,Cc1cc(C)c(NC(=O)CSc2nc3ccc(NC(=O)CSc4nnnn4Cc4ccccc4)cc3s2)c(C)c1,8.59%
20,O=C(CCN1CCN(Cc2ccccc2)CC1)Nc1cccc(Cl)c1,-5.85%
21,Cc1ccc2c(CN3CCN(Cc4ccc5c(c4)OCO5)CC3)cc(=O)oc2c1C,-3.12%
22,Cc1cc(C)c2c(CN3CCN(Cc4ccc5c(c4)OCO5)CC3)cc(=O)oc2c1,23.5%
23,CCOc1ccccc1NC(=O)CN1C(=O)CSC(C)C1=O (stereo not drawn),2.75%
24,CNC(=S)N1N=C(c2ccc(C)cc2)CC1c1ccc(OC)cc1 (stereo not drawn),3.11%
25,COC(=O)c1cn(C(=O)/C=C/c2ccc(OC)c(OC)c2)c2ccccc12,4.86%

row,SMILES,inhibition
1,c1ccc(Cn2c(CNc3nc4ccccc4n3CCN3CCCCC3)nc3ccccc32)cc1,16.8%
2,CCOC(=O)c1ccc(NC(=S)NNC(=O)C2(C)CC2(Cl)Cl)cc1 (stereo not drawn),1.27%
3,CN1C(=O)C(=Cc2ccc(-c3cccc(Cl)c3)o2)C(=O)N(C)C1=O,5.04%
4,O=C1/C(=C/c2ccco2)SC(=S)N1c1cccnc1,-3.57%
5,N=C1S/C(=C\c2ccco2)C(=O)N1c1ccc2c(c1)OCO2,3.8%
6,O=C1OC(c2cccs2)=N/C1=C\c1ccc(-c2cccc(Cl)c2)o1,4.3%
7,O=S(=O)(c1cnc(Cl)c(Br)c1)N1CCN(c2ncccn2)CC1,-10.8%
8,Cc1ccc(C(NC(=O)c2ccccc2)C(Cl)(Cl)Cl)cc1 (stereo not drawn),5.19%
9,CC(=O)NC(O)C(=O)c1ccccc1 (stereo not drawn),3.23%
10,O=Cc1cn(CC(=O)NCC2CCCO2)c2ccccc12 (stereo not drawn),2.23%
11,Cc1occc1-c1nnc(SCC(=O)NC2CCCC2)n1-c1ccccc1,2.16%
12,NC(=O)CSc1ncnc2c1cnn2Cc1ccccc1,-0.76%
13,CC(=O)CSc1ncnc2c1cnn2-c1ccccc1,-1.25%
14,CCOC(=O)CC(=O)CSc1ncnc2c1cnn2-c1ccccc1,-1.22%
15,CNC(=O)CSc1ncnc2c1cnn2-c1ccccc1,-3.44%
16,CCN(CC)C(=O)CSc1ncnc2c1cnn2Cc1ccccc1,-79.5%
17,CC(C)(C)C(=O)CSc1ncnc2c1cnn2-c1ccccc1,9.82%
18,CCOC(=O)CNC(=O)CSc1ncnc2c1cnn2-c1ccc(Cl)cc1,14.2%
19,CCOC(=O)Cn1cnc2c(cnn2-c2ccc(Cl)cc2)c1=O,-3.87%
20,COc1ccc(Cc2nnc(SCC(=O)N3CCCCC3)o2)cc1,3.26%
21,O=C1N(Cc2cccnc2)C[C@@H]2C[C@@H](c3cccc(C(F)(F)F)c3)N3CCC[C@@]123,2.57%
22,CCCCOc1nc2ccccc2nc1C(C#N)S(=O)(=O)c1ccccc1 (stereo not drawn),-4.72%
23,CN(c1ccc(OCC(=O)OCC(=O)NCc2ccco2)cc1)S(=O)(=O)c1ccc2ccccc2c1,-0.25%
24,COc1ccccc1C(=O)C1CCCN(C(=O)c2snnc2C)C1 (stereo not drawn),-0.23%
25,Cc1ccc(SCC(=O)NCCSCc2ccccc2)cc1,7.41%

row,SMILES,inhibition
1,CCOC(=O)CNC(=O)CSc1ncnc2c1cnn2-c1ccc(OC)cc1,14.6%
2,CCOC(=O)CNC(=O)CSc1ncnc2c1cnn2-c1ccc(C)cc1,-3.46%
3,Cc1ccc(-n2ncc3c(SCC(=O)Nc4cc(C)on4)ncnc32)c(C)c1,0.2%
4,CSc1ncnc2c1cnn2-c1ccc(C)cc1C,11.1%
5,COCc1cc(C)nc(Nc2ccc(C)c(C)c2)c1C#N,-2.04%
6,CC1=C(C(=O)Nc2ccccc2)C(c2ccco2)NC(=O)N1 (stereo not drawn),-10.5%
7,COc1cc(NC(=O)CN2C(=O)NC(C)(c3ccccc3)C2=O)c(C)cc1[N+](=O)[O-] (stereo not drawn),3.59%
8,Cc1cc(C)n2c(SC/C(O)=C(\C#N)c3nc4ccccc4[nH]3)nnc2n1,-3.82%
9,COc1ccc(C(=O)NCC2CCCO2)cc1OC (stereo not drawn),-3.63%
10,CC(COc1ccccc1Cc1ccccc1)N1CCCCC1 (stereo not drawn),1.05%
11,c1ccc(CN(CC2=NCCN2)c2ccccc2)cc1,-7.61% and -7.26%
12,CCOc1cc(N2CCOCC2)c(OCC)cc1NC(=O)c1ccc2ccccc2n1,7.27%
13,NC(=O)C1CC(O)CN1c1nc(CN2CCOCC2)nc2scc(-c3ccccc3)c12 (stereo not drawn),-8.45%
14,c1csc(-c2csc3nc(CN4CCOCC4)nc(NCc4ccc5c(c4)OCO5)c23)c1,-6.15%
15,CCNc1nc(CN2CCCCC2)nc2scc(-c3ccccc3)c12,10.7%
16,CN(Cc1ccccc1)c1nc(CN2CCOCC2)nc2scc(-c3ccccc3)c12,38.4%
17,CC/C(=N\Nc1ccccc1)c1c(O)n(-c2ccccc2)c(=O)[nH]c1=O,47.3%
18,Cc1cccc(NC(=O)c2nc[nH]c2C(=O)N[C@@H](C)C(=O)OC(C)(C)C)c1,80%
19,Cc1cccc(NC(=O)c2nc[nH]c2C(=O)N[C@@H](Cc2ccccc2)C(=O)OCc2ccccc2)c1,-0.81%
20,C[C@H](NC(=O)c1nc[nH]c1C(=O)N[C@H](C)c1ccccc1)C(=O)OCc1ccccc1,2.36%
21,CNC(=O)c1[nH]cnc1C(=O)N[C@@H](C)C(=O)OCc1ccccc1,-1.09%
22,Cc1cccc(NC(=O)c2nc[nH]c2C(=O)N[C@@H](CC(C)C)C(=O)OC(C)(C)C)c1,39%
23,C[C@H](NC(=O)c1[nH]cnc1C(=O)Nc1ccc(Cl)cc1)C(=O)OC(C)(C)C,52.4%
